Data as given in PubChem BioAssay.
Measured potencies and affinities stand elsewhere. Inconclusive results are not listed. Activity calls are given as the source filed them. Unless noted, how the calls were made is not given here.

Experiments:
[1] = RMG-1 ovarian cancer cell viability loss – cherry-pick, dose response (AID 687029;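 active means signal drop whose fitted half-maximal concentration is at most twice the top valid dose, in every test run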;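 further: cells exposed to compound for 96 hours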)
[2] = IOSE-T80 viability loss, PAX8-independent line – cell-based, cherry-pick, selectivity assay for PAX8 inhibitor project, dose response (AID 687032;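 active means fitted half-maximal concentration for viability loss no higher than twice the top valid dose, in every repeat run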;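 further: cells exposed to compound for 96 h before reading; 0% = neutral control wells and -100% = 2 µM mitoxantrone kill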)
[3] = CMV-driven luciferase expression suppression in HEK293 – cell-based, luminescence, dry powder, counter-screen for Pax8 inhibitor project, dose response (AID 743020;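 active means signal-lowering compounds whose fitted half-maximal concentration is at or below twice the top tested dose in every run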;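 further: HEK293 cells stably expressing the CMV luciferase reporter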)
[4] = general cell-killing toxicity readout – plate reader, dry powder samples, cytotoxicity control for PAX8 inhibitor project, dose response (AID 743021)
[5] = IGROV1 cell killing – plate reader, dry powder samples, PAX8 inhibitor project, dose response (AID 743043);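 further: more negative means fewer viable cells or more cytotoxicity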
[6] = toxicity toward immortalized ovarian surface epithelium – cell-based, plate reader, dry powder samples, cytotoxicity control for PAX8 inhibitor project, dose response (AID 743045);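 further: 0% = neutral control median and -100% = positive control median; more negative values mean more cell killing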
[7] = A2780 cell killing – plate reader, dry powder samples, cytotoxicity control, dose response (AID 743046);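 further: 0% = neutral control wells and -100% = cytotoxic reference compound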
[8] = OVCAR8 cell viability loss – plate reader, dry powder samples, PAX8 project, dose response (AID 743197)
[9] = OVCAR-3 cell viability loss – plate reader, dry powder samples, PAX8 inhibitor project, dose response (AID 743044); conditions: max activity: at 35 µM, hits give low values unless noted

Measured: max activity

C[C@H]1CN([C@@H](C)CO)S(=O)(=O)c2ccc(C#Cc3ccc(F)cc3)cc2O[C@@H]1CN(C)C(=O)NC1CCCCC1
not listed: [9]
inactive: all other assays above

O=C(Cc1ccccc1)N1CC[C@H]2[C@H](CO)Nc3ccc(C4=CCCCC4)cc3[C@H]21
not listed: [9]
inactive: all other assays above

Cc1cccc(S(=O)(=O)N2CC[C@@H]3[C@H]2c2cc(C4=CCCCC4)ccc2N[C@@H]3CO)c1
inactive: [1] | [2] | [3] | [4] | [9] 9.72% [at 4.2 µM, hits give low values] | [6]

C[C@@H]1CCCCO[C@H](CN(C)Cc2ccc(C(F)(F)F)cc2)[C@H](C)CN([C@@H](C)CO)C(=O)c2cc(NC(=O)c3ccccc3)ccc2O1
not listed: [6] | [8] | [9]
inactive: all other assays above

C[C@@H]1CCCCO[C@H](CN(C)Cc2ccc(C(=O)Nc3ccccc3N)cc2)[C@@H](C)CN([C@@H](C)CO)C(=O)c2cc(NS(=O)(=O)c3ccc(Cl)cc3)ccc2O1
not listed: [6] | [8] | [9]
inactive: all other assays above

C[C@@H]1CN([C@H](C)CO)C(=O)c2cc(NS(=O)(=O)c3ccccc3)ccc2O[C@@H](C)CCCCO[C@@H]1CN(C)Cc1ccc(Cl)c(Cl)c1
inactive: [1] | [2] | [3] | [4] | [9] -20% [at 9 µM, hits give low values] | [6] | [7]

COc1ccc(CN(C)C[C@H]2OCCCC[C@H](C)Oc3ccc(NC(=O)Nc4ccc(C(F)(F)F)cc4)cc3C(=O)N([C@@H](C)CO)C[C@@H]2C)cc1
inactive: [1] | [2] | [3] | [4] | [9] -11.3% | [6] | [7]

O=C(C[C@@H]1CC[C@@H]2[C@H](COC[C@H](O)CN2S(=O)(=O)c2ccccc2Cl)O1)N1CCC(Cc2ccccc2)CC1
inactive: [1] | [2] | [3] | [4] | [9] -15.3% | [7]

N#C[C@@H]1[C@@H](c2ccc(-c3cccc(F)c3)cc2)[C@H](CO)N1C(=O)NC1CCCC1
inactive: [1] | [2] | [3] | [4] | [9] 15.7% [at 0.26 µM, hits give low values] | [7] | [8]

C[C@@H]1CCCCO[C@H](CN(C)S(=O)(=O)c2cccs2)[C@@H](C)CN([C@@H](C)CO)C(=O)c2cc(NC(=O)Nc3ccc(C(F)(F)F)cc3)ccc2O1
inactive: [1] | [2] | [3] | [4] | [9] -21.9% | [6] | [7] | [8]

C[C@@H]1CN([C@@H](C)CO)C(=O)c2cc(NC(=O)Cc3ccccc3)ccc2O[C@@H](C)CCCCO[C@@H]1CN(C)Cc1ccc(C(F)(F)F)cc1
inactive: [1] | [2] | [3] | [4] | [9] -8.58% | [6] | [7]
